Assay results: ChEMBL document CHEMBL1961873, “Compounds: GSK PKIS; Assays: Nanosyn kinase panel” (2012)

Tests used:
[1] = molecular target: Protein kinase C gamma type (Homo sapiens) (UniProt P05129); details: at 1 µM;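 also: each value is an averaged percent inhibition of the enzyme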
[2] = molecular target: T1, Protein kinase C iota type (Homo sapiens) (UniProt P41743); details: at 0.1 µM
T1 sequence (whole entry): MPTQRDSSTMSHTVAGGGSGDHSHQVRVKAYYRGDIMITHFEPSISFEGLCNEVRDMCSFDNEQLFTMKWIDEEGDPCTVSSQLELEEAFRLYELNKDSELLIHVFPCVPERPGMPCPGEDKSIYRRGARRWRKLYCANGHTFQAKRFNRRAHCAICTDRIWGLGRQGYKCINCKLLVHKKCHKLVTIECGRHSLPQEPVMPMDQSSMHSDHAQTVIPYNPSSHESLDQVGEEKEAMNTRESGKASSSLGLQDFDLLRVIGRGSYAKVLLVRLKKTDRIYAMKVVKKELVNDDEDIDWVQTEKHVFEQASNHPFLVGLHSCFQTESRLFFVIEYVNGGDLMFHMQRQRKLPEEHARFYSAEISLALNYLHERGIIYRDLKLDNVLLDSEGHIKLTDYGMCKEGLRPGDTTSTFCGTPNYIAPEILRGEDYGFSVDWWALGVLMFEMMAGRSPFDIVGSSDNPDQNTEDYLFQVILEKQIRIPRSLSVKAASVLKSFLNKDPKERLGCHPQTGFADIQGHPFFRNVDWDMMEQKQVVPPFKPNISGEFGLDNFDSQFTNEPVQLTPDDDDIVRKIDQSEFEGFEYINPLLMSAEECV

[3] = molecular target: T1, Protein kinase C iota type (Homo sapiens); details: at 1 µM
[4] = molecular target: Protein kinase C theta type (Homo sapiens) (UniProt Q04759); details: at 0.1 µM
[5] = molecular target: Protein kinase C theta type (Homo sapiens) (UniProt Q04759); details: at 1 µM
[6] = molecular target: Protein kinase C beta type (Homo sapiens) (UniProt P05771); details: at 0.1 µM
[7] = molecular target: Protein kinase C beta type (Homo sapiens) (UniProt P05771); details: at 1 µM
[8] = molecular target: T2, Serine/threonine-protein kinase D1 (Homo sapiens) (UniProt Q15139); details: at 0.1 µM
T2 sequence (whole entry): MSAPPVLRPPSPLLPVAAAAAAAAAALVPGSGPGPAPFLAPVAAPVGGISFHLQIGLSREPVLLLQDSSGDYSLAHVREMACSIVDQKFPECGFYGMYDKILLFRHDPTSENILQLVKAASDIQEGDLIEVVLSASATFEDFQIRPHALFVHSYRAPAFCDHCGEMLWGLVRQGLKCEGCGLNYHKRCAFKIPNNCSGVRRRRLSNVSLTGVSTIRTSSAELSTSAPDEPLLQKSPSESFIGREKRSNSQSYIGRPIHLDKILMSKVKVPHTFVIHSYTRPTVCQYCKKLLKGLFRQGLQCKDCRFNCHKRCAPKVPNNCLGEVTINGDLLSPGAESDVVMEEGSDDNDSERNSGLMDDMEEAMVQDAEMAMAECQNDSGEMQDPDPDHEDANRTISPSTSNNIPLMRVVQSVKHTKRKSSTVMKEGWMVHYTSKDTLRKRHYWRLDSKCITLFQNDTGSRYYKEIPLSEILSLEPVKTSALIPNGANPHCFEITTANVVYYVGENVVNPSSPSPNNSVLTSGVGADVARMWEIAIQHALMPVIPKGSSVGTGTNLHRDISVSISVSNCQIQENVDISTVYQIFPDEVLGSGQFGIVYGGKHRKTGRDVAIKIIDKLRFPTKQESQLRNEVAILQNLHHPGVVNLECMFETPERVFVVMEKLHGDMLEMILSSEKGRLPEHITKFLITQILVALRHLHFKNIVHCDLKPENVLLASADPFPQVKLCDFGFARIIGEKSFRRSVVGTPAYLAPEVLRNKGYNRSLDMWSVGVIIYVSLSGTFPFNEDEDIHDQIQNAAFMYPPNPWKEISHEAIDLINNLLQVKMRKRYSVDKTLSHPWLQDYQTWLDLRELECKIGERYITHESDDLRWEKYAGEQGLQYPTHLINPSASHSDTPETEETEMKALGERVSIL

[9] = molecular target: T2, Serine/threonine-protein kinase D1 (Homo sapiens); details: at 1 µM
[10] = molecular target: T3, Serine/threonine-protein kinase D2 (Homo sapiens) (UniProt Q9BZL6); details: at 0.1 µM
T3 sequence (whole entry): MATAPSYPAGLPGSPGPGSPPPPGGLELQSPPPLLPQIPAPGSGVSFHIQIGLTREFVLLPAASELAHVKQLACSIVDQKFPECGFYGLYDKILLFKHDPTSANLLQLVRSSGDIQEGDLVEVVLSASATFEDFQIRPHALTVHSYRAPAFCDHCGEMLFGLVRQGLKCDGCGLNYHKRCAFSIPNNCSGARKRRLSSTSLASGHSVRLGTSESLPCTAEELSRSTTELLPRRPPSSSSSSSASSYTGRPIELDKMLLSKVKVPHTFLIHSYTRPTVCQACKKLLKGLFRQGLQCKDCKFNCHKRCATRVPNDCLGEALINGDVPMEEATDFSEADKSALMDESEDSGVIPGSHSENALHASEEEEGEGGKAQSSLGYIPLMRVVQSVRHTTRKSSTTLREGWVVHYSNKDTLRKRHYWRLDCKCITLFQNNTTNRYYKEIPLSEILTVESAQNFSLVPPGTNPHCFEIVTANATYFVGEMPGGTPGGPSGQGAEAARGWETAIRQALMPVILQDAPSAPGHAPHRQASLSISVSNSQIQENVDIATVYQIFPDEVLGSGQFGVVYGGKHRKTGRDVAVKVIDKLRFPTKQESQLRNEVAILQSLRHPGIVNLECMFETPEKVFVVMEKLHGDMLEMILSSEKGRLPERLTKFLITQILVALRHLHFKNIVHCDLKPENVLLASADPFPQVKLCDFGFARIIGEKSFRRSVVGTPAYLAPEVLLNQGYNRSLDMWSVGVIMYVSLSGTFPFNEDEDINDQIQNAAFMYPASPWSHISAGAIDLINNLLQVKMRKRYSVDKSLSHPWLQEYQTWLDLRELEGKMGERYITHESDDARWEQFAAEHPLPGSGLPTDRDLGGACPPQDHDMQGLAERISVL

[11] = molecular target: T3, Serine/threonine-protein kinase D2 (Homo sapiens); details: at 1 µM
[12] = molecular target: T4, Serine/threonine-protein kinase D3 (Homo sapiens) (UniProt O94806); details: at 0.1 µM
T4 sequence (whole entry): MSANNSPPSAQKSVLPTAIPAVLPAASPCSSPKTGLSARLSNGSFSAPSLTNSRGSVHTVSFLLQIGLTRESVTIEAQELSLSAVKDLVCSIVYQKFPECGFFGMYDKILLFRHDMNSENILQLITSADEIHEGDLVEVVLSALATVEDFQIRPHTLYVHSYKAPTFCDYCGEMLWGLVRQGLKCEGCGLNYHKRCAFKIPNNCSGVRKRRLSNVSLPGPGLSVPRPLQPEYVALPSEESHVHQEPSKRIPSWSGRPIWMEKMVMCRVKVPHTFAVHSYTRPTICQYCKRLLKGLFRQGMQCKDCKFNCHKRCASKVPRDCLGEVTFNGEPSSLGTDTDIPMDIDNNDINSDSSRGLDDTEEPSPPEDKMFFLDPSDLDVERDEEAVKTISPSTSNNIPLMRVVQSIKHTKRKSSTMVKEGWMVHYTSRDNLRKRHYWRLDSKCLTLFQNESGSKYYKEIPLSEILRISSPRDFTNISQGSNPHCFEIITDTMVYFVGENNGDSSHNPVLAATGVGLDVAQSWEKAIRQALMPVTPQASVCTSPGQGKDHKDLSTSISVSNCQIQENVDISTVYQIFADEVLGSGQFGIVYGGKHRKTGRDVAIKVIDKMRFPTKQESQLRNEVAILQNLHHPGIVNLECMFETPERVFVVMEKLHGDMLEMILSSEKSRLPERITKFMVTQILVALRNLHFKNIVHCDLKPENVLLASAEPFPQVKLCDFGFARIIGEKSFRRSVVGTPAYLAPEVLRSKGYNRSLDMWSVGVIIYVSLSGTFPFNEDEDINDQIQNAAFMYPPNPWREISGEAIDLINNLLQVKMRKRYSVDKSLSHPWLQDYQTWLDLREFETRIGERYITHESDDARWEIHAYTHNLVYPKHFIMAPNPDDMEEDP

[13] = molecular target: T4, Serine/threonine-protein kinase D3 (Homo sapiens); details: at 1 µM
[14] = molecular target: T5, cGMP-dependent protein kinase 1 (Homo sapiens) (UniProt Q13976); details: at 0.1 µM
T5 sequence (whole entry): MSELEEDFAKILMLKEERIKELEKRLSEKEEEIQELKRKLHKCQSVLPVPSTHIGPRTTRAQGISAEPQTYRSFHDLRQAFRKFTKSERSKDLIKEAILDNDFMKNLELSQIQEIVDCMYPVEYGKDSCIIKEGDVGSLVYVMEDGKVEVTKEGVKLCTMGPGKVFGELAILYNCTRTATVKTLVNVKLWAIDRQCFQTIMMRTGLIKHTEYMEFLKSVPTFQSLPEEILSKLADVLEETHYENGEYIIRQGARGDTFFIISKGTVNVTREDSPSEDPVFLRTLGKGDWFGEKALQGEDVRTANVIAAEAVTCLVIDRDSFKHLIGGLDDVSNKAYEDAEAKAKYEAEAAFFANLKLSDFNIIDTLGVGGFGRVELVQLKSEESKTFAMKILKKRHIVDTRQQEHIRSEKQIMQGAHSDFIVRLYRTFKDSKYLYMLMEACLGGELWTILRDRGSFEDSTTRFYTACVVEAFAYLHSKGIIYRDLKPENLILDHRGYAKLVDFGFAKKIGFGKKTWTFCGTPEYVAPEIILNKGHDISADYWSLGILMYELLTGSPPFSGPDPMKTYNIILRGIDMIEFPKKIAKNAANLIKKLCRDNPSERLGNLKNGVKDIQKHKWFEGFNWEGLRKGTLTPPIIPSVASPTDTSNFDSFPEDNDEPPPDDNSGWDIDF

[15] = molecular target: T5, cGMP-dependent protein kinase 1 (Homo sapiens); details: at 1 µM
[16] = molecular target: T6, cGMP-dependent protein kinase 2 (Homo sapiens) (UniProt Q13237); details: at 0.1 µM
T6 sequence (whole entry): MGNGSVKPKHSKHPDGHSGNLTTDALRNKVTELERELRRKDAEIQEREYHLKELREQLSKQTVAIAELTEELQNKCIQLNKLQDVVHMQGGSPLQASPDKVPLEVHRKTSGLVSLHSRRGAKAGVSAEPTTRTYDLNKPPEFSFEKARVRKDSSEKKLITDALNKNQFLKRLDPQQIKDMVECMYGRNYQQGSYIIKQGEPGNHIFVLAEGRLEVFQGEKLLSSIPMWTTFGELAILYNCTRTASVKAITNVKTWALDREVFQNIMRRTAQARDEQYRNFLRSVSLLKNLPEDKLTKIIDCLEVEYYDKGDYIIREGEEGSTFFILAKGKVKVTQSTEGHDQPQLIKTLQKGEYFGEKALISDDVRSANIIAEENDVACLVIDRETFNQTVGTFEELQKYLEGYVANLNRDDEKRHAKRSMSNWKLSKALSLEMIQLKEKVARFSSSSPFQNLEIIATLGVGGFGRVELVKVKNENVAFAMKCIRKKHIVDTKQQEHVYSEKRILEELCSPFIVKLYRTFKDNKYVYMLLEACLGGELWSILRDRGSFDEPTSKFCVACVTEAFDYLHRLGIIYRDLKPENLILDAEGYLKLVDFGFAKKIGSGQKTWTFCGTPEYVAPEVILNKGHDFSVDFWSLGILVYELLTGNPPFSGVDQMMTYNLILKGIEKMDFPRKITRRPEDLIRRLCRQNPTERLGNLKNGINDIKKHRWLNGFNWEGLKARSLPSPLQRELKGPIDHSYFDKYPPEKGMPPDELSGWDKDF

[17] = molecular target: T6, cGMP-dependent protein kinase 2 (Homo sapiens); details: at 1 µM
[18] = molecular target: T7, cAMP-dependent protein kinase catalytic subunit PRKX (Homo sapiens) (UniProt P51817); details: at 0.1 µM
T7 sequence (whole entry): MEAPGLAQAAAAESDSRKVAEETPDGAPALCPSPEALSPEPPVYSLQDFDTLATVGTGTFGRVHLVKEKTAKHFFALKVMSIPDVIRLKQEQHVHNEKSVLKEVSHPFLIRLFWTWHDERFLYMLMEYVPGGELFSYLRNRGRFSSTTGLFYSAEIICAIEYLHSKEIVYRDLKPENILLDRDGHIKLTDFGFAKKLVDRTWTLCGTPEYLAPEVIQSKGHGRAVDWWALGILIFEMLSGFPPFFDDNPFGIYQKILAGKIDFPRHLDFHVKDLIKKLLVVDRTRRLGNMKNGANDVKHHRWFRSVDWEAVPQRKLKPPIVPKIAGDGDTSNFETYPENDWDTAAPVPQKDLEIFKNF

[19] = molecular target: T7, cAMP-dependent protein kinase catalytic subunit PRKX (Homo sapiens); details: at 1 µM
[20] = molecular target: Rho-associated protein kinase 1 (Homo sapiens) (UniProt Q13464); details: at 0.1 µM;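 also: values are mean percent inhibition of ROCK1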
Chain of Rho-associated protein kinase 1 (Homo sapiens) (Q13464 2-1354 limits assumed): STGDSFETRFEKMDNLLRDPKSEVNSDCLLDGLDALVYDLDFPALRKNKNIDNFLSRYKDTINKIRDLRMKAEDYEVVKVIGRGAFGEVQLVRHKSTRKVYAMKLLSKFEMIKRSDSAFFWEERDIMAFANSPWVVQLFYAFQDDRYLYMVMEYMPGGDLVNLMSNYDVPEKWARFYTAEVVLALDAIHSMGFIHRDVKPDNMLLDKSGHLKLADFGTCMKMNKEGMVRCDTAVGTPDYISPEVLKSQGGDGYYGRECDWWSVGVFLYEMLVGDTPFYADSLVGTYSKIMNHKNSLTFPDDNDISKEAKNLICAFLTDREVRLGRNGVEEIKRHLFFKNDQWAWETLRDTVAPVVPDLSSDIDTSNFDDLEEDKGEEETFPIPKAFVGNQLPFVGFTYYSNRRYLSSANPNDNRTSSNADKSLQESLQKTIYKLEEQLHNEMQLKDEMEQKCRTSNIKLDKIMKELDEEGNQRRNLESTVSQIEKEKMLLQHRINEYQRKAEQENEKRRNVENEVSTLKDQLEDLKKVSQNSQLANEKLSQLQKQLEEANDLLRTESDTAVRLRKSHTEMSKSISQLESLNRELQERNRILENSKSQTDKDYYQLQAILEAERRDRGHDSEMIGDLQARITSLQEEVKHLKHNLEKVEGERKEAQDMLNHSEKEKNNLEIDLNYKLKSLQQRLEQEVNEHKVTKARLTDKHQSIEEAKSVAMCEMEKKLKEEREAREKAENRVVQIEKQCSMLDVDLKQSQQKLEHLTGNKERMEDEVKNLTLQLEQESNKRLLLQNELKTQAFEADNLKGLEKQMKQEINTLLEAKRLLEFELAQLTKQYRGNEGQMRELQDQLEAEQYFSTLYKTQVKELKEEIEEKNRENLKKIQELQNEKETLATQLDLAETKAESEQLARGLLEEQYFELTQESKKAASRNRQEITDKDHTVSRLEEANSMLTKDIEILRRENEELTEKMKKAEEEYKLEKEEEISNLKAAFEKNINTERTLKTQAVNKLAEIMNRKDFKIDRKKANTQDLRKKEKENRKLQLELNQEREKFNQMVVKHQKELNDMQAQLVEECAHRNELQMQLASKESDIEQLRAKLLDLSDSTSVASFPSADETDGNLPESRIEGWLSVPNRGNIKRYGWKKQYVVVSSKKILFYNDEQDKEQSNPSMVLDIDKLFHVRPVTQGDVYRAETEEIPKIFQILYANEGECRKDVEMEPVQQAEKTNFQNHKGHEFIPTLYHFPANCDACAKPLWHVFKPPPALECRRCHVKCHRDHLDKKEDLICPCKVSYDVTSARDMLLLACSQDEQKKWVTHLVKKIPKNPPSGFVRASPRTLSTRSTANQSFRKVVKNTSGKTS

Chain of Protein kinase C theta type (Homo sapiens) (Q04759 whole entry, looked up): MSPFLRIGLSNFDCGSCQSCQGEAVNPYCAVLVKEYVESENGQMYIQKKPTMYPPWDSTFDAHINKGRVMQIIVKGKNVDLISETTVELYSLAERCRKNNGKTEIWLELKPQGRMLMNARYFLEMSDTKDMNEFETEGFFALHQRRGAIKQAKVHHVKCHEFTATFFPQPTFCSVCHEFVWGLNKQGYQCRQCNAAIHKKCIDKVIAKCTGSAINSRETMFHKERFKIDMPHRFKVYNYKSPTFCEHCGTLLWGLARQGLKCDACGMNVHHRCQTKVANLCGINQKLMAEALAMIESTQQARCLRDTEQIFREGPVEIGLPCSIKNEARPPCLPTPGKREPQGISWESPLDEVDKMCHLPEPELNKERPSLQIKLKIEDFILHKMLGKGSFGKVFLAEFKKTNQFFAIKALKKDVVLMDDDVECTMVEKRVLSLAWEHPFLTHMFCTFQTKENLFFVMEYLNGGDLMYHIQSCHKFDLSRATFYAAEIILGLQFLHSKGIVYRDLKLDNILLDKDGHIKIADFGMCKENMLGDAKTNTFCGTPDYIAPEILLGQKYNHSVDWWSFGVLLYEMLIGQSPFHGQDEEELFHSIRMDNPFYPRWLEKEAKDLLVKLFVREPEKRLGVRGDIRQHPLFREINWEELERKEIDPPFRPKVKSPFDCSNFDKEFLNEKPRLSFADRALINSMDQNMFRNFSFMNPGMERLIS
Chain of Protein kinase C beta type (Homo sapiens) (P05771 2-671 limits assumed): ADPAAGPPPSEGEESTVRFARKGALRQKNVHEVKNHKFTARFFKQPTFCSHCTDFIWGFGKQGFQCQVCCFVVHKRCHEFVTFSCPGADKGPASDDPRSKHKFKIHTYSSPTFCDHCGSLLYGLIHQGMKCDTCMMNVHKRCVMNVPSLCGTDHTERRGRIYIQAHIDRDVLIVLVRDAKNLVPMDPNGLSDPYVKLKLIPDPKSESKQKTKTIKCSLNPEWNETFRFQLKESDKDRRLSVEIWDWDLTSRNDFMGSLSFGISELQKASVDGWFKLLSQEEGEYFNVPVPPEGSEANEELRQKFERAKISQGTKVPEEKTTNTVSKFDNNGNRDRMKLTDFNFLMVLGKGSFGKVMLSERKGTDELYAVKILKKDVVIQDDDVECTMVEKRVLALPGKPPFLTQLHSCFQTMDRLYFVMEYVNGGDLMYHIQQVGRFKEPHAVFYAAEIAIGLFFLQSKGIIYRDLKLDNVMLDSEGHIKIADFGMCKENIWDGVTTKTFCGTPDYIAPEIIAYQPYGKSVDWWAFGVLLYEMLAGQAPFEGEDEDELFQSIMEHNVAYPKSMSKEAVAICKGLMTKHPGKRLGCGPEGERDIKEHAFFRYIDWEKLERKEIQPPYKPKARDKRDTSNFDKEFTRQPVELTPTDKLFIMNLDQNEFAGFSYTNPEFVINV

| SMILES | inhibition [1] | inhibition [2] | inhibition [3] | inhibition [4] | inhibition [5] | inhibition [6] | inhibition [7] | inhibition [8] | inhibition [9] | inhibition [10] | inhibition [11] | inhibition [12] | inhibition [13] | inhibition [14] | inhibition [15] | inhibition [16] | inhibition [17] | inhibition [18] | inhibition [19] | inhibition [20] |
| --- | --- | --- | --- | --- | --- | --- | --- | --- | --- | --- | --- | --- | --- | --- | --- | --- | --- | --- | --- | --- |
| Cc1ccc(-c2cc3c(NC(=O)C4CC4)ncnc3o2)cc1 | 2.25% | 2.54% | 2.8% | 2.02% | 1.79% | 5.24% | 0.65% | 3.45% | 6.06% | 4.1% | 6.17% | 5.27% | 7.32% | 3.82% | 5.54% | 1.95% | 4.28% | 1.05% | 0.33% | 1.09% |
| Cc1cc(O)cc(C)c1/C=C/c1cncc(C(=O)OC(C)(C)C)c1 | 2.62% | 2.97% | 0.22% | 1.48% | 1.91% | 1.37% | 1.05% | 2.14% | 2.96% | 1.79% | 1.78% | 2.12% | 2.64% | 3.26% | 3.58% | 1.21% | 2.65% | 3.57% | 6.36% | 2.92% |
| OCCCNc1nccc(-c2c(-c3ccc(F)cc3)nn3cc(C(F)(F)F)ccc23)n1 | 1.12% | 0.77% | 4.1% | 0.12% | 0.91% | 1.5% | 7.52% | 1.85% | 14.1% | 2.01% | 16.9% | 4.73% | 33.9% | 1.52% | 4.78% | 2.03% | 3.96% | 0.4% | -0.76% | 0.15% |
| N#Cc1cccc(Nc2ncc(-c3ccccc3)o2)c1 | 5.3% | 0.25% | 0.06% | 1.33% | 3.57% | 0.6% | 1.2% | 5.32% | 2.44% | 1.97% | 2.25% | 1.91% | 1.02% | -0.54% | 3.32% | 0.03% | 1.45% | 1.09% | 2.62% | 0.04% |
